# Laboratory results taken from PubChem BioAssay (NCATS).
# “And” between values parts separate entries of the source, which are not always exact repeats. Equal values may be shown once. Inconclusive results are not listed. A call without a number means that no potency is given here. A structure can be active in one record and inactive in another. The source made the active and inactive calls. Unless noted, calls come from the whole dose curve; as a rule, active = well fitted curve in the direction sought with a large enough effect; inconclusive = small, poorly fitted or top-dose-only effect, or another doubt; inactive = no such curve, though single readings can be large; an effect the other way counts as inactive or inconclusive. Where a SMILES comes first, the peptide text is derived from it. Bridges are numbered along the chain shown (N, C = ends). [ ]: non-standard residue; d: D form. The star is where a group is joined. X1 = CCC(C)C(N)C1=NC(C(=O)*)CS1; dOrn = NCCC[C@@H](N)C(=O)O
# Key:
# [1] = biological target: Glutathione peroxidase 1 (Homo sapiens) (UniProt P07203); assay: Primary qHTS Assay for Inhibitors of Recombinant Selenoprotein Glutathione Peroxidase 1 (GPX1) (AID 1845191); note: nearly all actives have a fitted effect of over 65% in size
# Glutathione peroxidase 1 (Homo sapiens), sequence (P07203 whole entry, looked up): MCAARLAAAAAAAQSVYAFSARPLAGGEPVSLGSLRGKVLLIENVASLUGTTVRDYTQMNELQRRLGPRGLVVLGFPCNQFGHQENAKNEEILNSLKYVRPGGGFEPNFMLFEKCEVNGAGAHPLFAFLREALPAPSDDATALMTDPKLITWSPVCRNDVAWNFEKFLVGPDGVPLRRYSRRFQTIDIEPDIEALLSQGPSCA
# Method in brief: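 10 nM GPX1 + cpd, 30 min RT; start w/ 1 mM GSH, 0.5 mM cumene hydroperoxide, 0.5 mM NADPH, 100 nM GR, 0.01% BSA; buffer 50 mM Tris-HCl pH 7.5, 2 mM EDTA, 150 mM NaCl; Fl 340/450, 0 & 15 min.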
# [2] = biological target: Phospholipid hydroperoxide glutathione peroxidase GPX4 (Homo sapiens) (UniProt P36969); assay: Primary qHTS Assay for Inhibitors of Recombinant Selenoprotein Glutathione Peroxidase 4 (GPX4) (AID 1845192); note: nearly all actives have a fitted effect of over 65% in size; note: potency is the fitted concentration of half-maximal effect
# Phospholipid hydroperoxide glutathione peroxidase GPX4 (Homo sapiens), sequence (P36969 whole entry, looked up): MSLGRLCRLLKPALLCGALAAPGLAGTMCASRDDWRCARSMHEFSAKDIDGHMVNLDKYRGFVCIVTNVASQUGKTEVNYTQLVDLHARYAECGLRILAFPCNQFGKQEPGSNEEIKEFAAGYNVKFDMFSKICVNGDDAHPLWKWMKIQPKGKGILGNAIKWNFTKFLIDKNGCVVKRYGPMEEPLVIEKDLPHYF
# Method in brief: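 NADPH consumption, followed by fluorescence at 340/450 nm between 0 and 15 min, reports GPX4 activity via coupled glutathione reductase (100 nM). Enzyme 200 nM was pre-exposed to compound 30 min; 0.5 mM cumene hydroperoxide and 1 mM GSH served as substrates.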
# [3] = biological target: Luciferin 4-monooxygenase (Photinus pyralis) (UniProt P08659); assay: Primary firefly luciferase (FLuc) qHTS assay for identification of artifact compounds. (AID 1845220); note: nearly all actives have a fitted effect of over 60% in size
# Method in brief: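 FLuc 10 nM; luciferin 10 uM; ATP 10 uM; Tris-acetate pH 7.6, Mg-acetate 10 mM; 15 min RT preincubation; 5 min reaction; luminescence.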
# [4] = Primary fluorescence-based thiol-reactive (MSTI) qHTS assay for identification of artifact compounds. (AID 1845221);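 note: series mostly up to about 54 µM; thiol-reactive compounds lower the probe fluorescence signal; nearly all actives have a fitted effect of over 65% in size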
# Method in brief: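 Probe: MSTI 4 uM, PBS pH 7.4, 2% DMSO. Incubation 1 h, RT, light-protected. Readout fluorescence 525/598 nm.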
# [5] = system: Nanoluciferase (engineered Oplophorus gracilirostris luciferase); assay: Primary Nanoluciferase (NLuc) qHTS assay for identification of artifact compounds. (AID 1845222);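 note: NLuc secreted into diluted conditioned medium of S16 cells; series mostly up to about 54 µM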
# Method in brief: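 NLuc from S16 cell medium (1:55) plus test compounds, 15 min, room temperature. Luminescence after Nano-Glo (1:100) addition, 5 min.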
# [6] = qHTS drug screen for cell cycle checkpoint inhibitors in PARPi-resistant BRCA-mutant ovarian cancer cell lines. (AID 1963452; calls by dose curve; note: potency is the fitted concentration of half-maximal effect); settings: PEO1/OlaR viability, CellTiter-Glo luminescence, 96 h; for Z-AUC: stronger effect = lower value
# Method in brief: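 PEO1, PEO4 and PEO1/OlaR ovarian cancer cells, 600 per well, exposed 96 h at 37C to a dilution series. Viability read by CellTiter-Glo luminescence, normalized to DMSO and empty wells; activity summarized as Z-AUC.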
# [7] = Primary redox qHTS assay for identification of artifact compounds. (AID 1845223)
# Method in brief: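 Amplex Red (25 uM) and HRP (250 mU/mL) in HBSS, with compounds for 15 min, then 250 uM DTT for 30 min, room temperature, dark. Fluorescence 525/598 nm read; normalized to DMSO and 10 uM DA3003; Hill fit.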
# [8] = measured here: PEO1 parental Z-AUC
Structure (SMILES),Potency [1],Potency [2],Potency [3],Potency [4],Potency [5],Z-AUC [6],"Z-AUC [6, 8]",Z-AUC ([6]; measured here: PEO4 Z-AUC),Potency [7],Potency [6]
Cc1nnc(C(C)C)n1C1CC2CCC(C1)N2CC[C@H](NC(=O)C1CCC(F)(F)CC1)c1ccccc1 (stereo partly specified),inactive,inactive,inactive,inactive,inactive,1.09 (inactive) and 0.404 (inactive),1.65 and 0.521,1.24 and 0.375,–,–
CC(C)=CCC/C(C)=C/CC/C(C)=C/CC[C@]1(C)CCc2cc(O)cc(C)c2O1,inactive,inactive,inactive,inactive,–,–,–,–,inactive,–
O=C(c1ccc(NS(=O)(=O)c2cccc3cccnc23)cc1)N1CCN(CC2CC2)CC1,inactive,inactive,inactive,inactive,inactive,-0.157 (inactive),-0.299,-0.11,inactive,–
CCCCS(=O)(=O)Nc1ncnc(OCCOc2ncc(Br)cn2)c1-c1ccc(Br)cc1,inactive,inactive,inactive,inactive,–,–,–,–,inactive,–
Cc1nn(C)c(COc2ccc(N3CCN(S(=O)(=O)N(C)C)CC3)cc2)c1-c1cccc2c(CCCOc3cccc4ccccc34)c(C(=O)O)n(CCN3CCOCC3)c12,inactive,inactive,inactive,inactive,inactive,0.0442 (inactive),0.77,0.53,inactive,–
CC1NC(=O)CNC(=O)C(C(C)C)NC(=O)C2CCCN2C(=O)C(C(C)C)NC(=O)C(Cc2c[nH]c3ccccc23)NC1=O (stereo unspecified) (cyclo(GAWVPV); configuration not given here),inactive,inactive,inactive,inactive,–,–,–,–,inactive,–
COc1ncc(-c2ccc3c(Nc4cc(Oc5cc(F)cc(F)c5)cc(C(=O)O)c4)c(S(=O)(=O)NC4CC4)cnc3c2)c(OC)n1,inactive,inactive,inactive,inactive,inactive,-0.517 (inactive),-0.369,-0.317,inactive,–
O=C(O)C[C@H](O)C[C@H](O)/C=C/c1c(C2CC2)nc2ccccc2c1-c1ccc(F)cc1,inactive,inactive and 22.4 µM (active),inactive,inactive,inactive,-0.947 (inactive),-0.553,-1.48,–,–
CNC(=O)c1ccc(Nc2ncc(C(F)(F)F)c(NCc3nccnc3N(C)S(C)(=O)=O)n2)cc1,inactive,inactive,inactive,inactive,inactive,-0.202 (inactive),0.488,-0.174,inactive,–
CCC(C)C(N)C1=NC(C(=O)N[C@@H](CC(C)C)C(=O)N[C@H](CCC(=O)O)C(=O)N[C@H](C(=O)N[C@H]2CCCCNC(=O)[C@H](CC(N)=O)NC(=O)[C@@H](CC(=O)O)NC(=O)[C@H](Cc3cnc[nH]3)NC(=O)[C@@H](Cc3ccccc3)NC(=O)[C@H]([C@@H](C)CC)NC(=O)[C@@H](CCCN)NC2=O)[C@@H](C)CC)CS1 (stereo partly specified) (X1-L[dE]IK[dOrn]I[dF]H[dD]N; lactam 4-C),inactive,inactive,inactive,inactive,inactive,0.134 (inactive),1.01,0.703,inactive,–
CN1CC[C@@H](NC(=O)Nc2ccc(C#N)cc2)C[C@@H]1c1nc2ccccc2[nH]1,inactive,inactive,inactive,inactive,inactive,-0.312 (inactive),0.0879,-1.25,inactive,–
CON(C)C(=O)N1N=C(c2cc(F)ccc2F)S[C@@]1(CCCN)c1ccccc1,inactive,inactive,inactive,inactive,inactive,–,-2.66,-2.54,inactive,8.7 nM (active)
NC1CCC(N[C@@H]2C[C@H]2c2ccccc2)CC1 (stereo partly specified),inactive,inactive,inactive,inactive,inactive,-1.43 (inactive),-0.571,-0.668,inactive,–
CN(C)C/C=C/C(=O)Nc1ccc(C(=O)Nc2cccc(Nc3ncc(Cl)c(-c4c[nH]c5ccccc45)n3)c2)cc1,inactive,inactive,inactive,inactive,inactive,-2.19 (inactive),-3.23,-2.66,–,–
CCS(=O)(=O)N1CCC([C@@H](C)n2c(C)c(C(=O)NCc3c(OC)cc(C)[nH]c3=O)c3ccccc32)CC1,inactive,inactive,inactive,inactive,inactive,-0.188 (inactive),0.682,-0.124,–,–
Cc1cccc(-c2[nH]c(CNc3ccccc3F)nc2-c2ccc3ncnn3c2)n1,inactive,inactive,inactive,inactive,inactive,-0.298 (inactive),0.223,-0.0692,inactive,–
COc1cc2c(Nc3ccc(Cl)c(Cl)c3F)ncnc2cc1OCC1C[C@@H]2CN(C)C[C@@H]2C1 (stereo partly specified),inactive,inactive,inactive,inactive,inactive,-0.294 (inactive),-0.529,-0.609,–,–
